Test results published in the supplement of paper PMC11732987, “Enantioselective OTUD7B fragment discovery through chemoproteomics screening and high-throughput optimisation” (Communications Chemistry, 2025).

What was measured:
Assay in all cases: log2 ratio of Biotin-Ahx-Ub-VS probe labelling (fragment/DMSO); higher = less target engagement (more negative = stronger competition), active = hit call of the paper (q ≤ 0.05, log2 ratio ≤ -1)
Conditions in all cases: compound concentration: 200 uM; treatment time: 3 h
USP9X = USP9X (UniProt Q93008)
Outline: (§1)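 HEK293T lysate in Tris/CHAPS/IGEPAL buffer with protease inhibitors (495 µg per sample) was given fragment at 200 µM or vehicle for 3 h, in triplicate. It then received Biotin-Ahx-Ub-VS at 0.5 µM final for 1 h. Labelled DUBs were NeutrAvidin-enriched, digested with LysC and trypsin, and run by diaPASEF LC-MS/MS. Values are average log2 fragment/vehicle ratios by unpaired t-test on global-median-normalised Spectronaut quantities of proteins with ≥2 unique peptides.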

UniProt O00487 = target: UniProt O00487
Outline: as §1

UniProt O00507 = target: UniProt O00507
Outline: as §1

UniProt P51784 = target: UniProt P51784
Outline: as §1

UniProt Q5T2D3 = target: T1, UniProt Q5T2D3
T1 sequence (whole entry): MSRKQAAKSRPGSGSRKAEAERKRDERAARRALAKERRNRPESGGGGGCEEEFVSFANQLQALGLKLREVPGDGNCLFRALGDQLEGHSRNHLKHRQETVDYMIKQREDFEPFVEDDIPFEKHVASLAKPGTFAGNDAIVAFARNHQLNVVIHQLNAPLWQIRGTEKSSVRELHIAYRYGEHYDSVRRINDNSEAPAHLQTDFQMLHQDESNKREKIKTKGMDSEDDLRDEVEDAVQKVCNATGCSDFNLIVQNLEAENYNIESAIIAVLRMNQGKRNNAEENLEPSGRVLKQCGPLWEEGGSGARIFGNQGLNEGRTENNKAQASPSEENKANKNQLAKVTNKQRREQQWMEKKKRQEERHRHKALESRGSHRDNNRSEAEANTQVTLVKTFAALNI
Outline: as §1

UniProt Q8TE49 = target: T2, UniProt Q8TE49
T2 sequence (whole entry): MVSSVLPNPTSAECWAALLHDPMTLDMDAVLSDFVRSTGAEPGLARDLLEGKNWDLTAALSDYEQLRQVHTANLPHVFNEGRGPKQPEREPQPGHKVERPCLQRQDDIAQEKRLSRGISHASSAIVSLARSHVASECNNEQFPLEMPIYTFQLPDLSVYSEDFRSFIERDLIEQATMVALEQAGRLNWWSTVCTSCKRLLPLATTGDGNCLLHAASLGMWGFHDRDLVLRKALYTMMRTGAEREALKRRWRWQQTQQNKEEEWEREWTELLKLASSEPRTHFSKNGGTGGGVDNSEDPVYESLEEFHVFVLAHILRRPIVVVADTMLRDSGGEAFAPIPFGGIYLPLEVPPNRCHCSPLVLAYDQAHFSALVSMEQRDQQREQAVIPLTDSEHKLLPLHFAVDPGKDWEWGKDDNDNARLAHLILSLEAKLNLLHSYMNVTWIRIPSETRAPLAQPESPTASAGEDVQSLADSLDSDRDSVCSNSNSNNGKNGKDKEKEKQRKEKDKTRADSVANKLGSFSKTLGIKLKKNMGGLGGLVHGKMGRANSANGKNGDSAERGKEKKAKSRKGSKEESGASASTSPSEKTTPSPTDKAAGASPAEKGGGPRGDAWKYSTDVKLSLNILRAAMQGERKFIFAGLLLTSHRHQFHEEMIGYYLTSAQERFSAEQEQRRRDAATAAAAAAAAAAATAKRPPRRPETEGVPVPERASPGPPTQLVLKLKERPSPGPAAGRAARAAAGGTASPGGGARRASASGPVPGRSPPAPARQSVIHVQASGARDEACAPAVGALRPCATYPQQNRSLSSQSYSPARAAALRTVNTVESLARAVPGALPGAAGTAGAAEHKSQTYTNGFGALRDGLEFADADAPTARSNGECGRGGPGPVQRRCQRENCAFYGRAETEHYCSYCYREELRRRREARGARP
Outline: as §1

UniProt Q9P2H5 = target: T3, UniProt Q9P2H5
T3 sequence (whole entry): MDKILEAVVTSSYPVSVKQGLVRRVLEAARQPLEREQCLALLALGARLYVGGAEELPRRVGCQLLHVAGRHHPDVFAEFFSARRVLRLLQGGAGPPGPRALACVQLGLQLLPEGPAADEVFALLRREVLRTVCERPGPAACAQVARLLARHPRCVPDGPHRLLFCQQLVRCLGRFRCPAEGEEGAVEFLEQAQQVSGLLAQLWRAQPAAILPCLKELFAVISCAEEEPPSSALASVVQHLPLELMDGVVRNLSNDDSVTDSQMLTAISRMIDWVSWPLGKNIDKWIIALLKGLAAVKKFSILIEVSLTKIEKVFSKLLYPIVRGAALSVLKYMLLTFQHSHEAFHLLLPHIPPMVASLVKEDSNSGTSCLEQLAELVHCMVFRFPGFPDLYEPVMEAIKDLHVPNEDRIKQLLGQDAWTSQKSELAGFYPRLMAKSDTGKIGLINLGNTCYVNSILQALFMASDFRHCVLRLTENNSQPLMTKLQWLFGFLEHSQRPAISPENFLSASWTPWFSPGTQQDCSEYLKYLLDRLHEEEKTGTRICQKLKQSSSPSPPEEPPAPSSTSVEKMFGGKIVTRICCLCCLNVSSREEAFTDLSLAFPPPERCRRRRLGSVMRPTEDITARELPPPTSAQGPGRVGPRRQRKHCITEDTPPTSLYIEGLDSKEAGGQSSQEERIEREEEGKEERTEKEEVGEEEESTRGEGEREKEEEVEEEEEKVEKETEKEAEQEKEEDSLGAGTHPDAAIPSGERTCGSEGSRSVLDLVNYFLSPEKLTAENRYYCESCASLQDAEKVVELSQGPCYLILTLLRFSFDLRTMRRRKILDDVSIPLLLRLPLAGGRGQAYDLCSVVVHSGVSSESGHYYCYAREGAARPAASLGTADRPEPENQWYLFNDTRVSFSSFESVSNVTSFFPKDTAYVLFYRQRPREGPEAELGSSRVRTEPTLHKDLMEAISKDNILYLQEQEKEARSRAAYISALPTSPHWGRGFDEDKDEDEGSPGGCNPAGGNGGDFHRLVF
Outline: as §1

UniProt Q9UGI0 = target: T4, UniProt Q9UGI0
T4 sequence (whole entry): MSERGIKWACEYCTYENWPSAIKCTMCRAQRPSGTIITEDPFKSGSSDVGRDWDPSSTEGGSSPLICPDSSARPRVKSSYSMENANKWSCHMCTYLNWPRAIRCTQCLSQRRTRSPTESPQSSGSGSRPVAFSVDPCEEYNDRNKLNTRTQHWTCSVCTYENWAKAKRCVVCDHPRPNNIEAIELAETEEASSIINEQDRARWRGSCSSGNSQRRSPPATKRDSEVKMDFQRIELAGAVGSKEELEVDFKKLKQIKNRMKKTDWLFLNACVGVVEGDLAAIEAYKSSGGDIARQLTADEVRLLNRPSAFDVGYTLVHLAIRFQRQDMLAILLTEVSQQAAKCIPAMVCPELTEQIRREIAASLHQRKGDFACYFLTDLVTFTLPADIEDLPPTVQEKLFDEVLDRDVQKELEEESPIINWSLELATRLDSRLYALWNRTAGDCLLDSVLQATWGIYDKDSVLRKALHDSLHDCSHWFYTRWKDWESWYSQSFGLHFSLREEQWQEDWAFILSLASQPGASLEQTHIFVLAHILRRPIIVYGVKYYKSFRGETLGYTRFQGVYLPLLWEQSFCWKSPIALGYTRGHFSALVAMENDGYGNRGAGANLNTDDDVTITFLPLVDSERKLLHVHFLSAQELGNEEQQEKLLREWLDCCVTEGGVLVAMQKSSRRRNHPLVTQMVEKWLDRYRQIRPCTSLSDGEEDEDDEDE
Outline: as §1

YOD1 = target: T5, YOD1 (UniProt Q5VVQ6)
T5 sequence (whole entry): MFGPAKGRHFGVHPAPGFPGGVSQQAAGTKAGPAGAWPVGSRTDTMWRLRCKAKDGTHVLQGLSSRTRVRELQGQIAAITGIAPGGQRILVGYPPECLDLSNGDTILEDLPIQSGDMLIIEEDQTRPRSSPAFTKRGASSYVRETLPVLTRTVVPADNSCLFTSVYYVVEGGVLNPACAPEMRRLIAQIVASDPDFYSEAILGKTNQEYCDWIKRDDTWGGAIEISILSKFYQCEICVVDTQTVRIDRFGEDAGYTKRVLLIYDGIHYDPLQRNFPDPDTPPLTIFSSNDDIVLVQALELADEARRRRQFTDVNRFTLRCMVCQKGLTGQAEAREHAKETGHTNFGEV
Outline: as §1

Measured: log2 ratio of Biotin-Ahx-Ub-VS probe labelling

Chain of UniProt P51784 (P51784 whole entry): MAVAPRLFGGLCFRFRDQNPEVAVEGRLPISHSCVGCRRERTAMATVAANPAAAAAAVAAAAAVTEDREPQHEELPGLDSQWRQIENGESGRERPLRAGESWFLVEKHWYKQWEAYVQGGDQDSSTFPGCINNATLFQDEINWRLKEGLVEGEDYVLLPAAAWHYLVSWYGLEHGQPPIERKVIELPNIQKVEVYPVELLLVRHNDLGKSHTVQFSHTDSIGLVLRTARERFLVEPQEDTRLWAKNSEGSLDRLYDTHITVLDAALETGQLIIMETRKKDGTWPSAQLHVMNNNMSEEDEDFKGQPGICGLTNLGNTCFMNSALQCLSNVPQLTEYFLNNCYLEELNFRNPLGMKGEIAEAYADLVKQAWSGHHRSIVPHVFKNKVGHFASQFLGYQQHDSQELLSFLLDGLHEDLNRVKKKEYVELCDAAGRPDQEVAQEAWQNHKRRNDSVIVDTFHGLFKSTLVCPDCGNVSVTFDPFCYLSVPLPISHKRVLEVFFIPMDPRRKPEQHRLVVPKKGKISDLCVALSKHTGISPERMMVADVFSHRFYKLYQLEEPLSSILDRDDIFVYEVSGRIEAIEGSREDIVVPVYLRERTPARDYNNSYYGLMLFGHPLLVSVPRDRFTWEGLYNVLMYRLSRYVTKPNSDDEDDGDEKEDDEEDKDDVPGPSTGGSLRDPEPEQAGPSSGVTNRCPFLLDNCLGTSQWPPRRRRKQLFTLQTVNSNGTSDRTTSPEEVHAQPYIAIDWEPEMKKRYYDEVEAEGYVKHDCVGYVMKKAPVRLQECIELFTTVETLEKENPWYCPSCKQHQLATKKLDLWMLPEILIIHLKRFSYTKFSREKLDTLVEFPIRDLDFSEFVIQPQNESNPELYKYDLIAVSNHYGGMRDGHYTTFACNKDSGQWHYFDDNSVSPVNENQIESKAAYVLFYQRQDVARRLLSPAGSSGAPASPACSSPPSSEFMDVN
Chain of UniProt O00487 (O00487 whole entry): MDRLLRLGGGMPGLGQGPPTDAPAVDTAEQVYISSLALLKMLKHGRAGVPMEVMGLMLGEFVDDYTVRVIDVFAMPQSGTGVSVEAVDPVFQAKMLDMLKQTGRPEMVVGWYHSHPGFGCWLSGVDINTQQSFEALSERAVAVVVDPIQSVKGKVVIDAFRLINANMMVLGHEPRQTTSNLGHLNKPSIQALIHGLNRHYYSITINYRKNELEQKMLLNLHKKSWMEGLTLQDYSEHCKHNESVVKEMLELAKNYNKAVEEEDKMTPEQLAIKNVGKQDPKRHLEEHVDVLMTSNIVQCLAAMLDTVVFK
Chain of UniProt O00507 (O00507 whole entry): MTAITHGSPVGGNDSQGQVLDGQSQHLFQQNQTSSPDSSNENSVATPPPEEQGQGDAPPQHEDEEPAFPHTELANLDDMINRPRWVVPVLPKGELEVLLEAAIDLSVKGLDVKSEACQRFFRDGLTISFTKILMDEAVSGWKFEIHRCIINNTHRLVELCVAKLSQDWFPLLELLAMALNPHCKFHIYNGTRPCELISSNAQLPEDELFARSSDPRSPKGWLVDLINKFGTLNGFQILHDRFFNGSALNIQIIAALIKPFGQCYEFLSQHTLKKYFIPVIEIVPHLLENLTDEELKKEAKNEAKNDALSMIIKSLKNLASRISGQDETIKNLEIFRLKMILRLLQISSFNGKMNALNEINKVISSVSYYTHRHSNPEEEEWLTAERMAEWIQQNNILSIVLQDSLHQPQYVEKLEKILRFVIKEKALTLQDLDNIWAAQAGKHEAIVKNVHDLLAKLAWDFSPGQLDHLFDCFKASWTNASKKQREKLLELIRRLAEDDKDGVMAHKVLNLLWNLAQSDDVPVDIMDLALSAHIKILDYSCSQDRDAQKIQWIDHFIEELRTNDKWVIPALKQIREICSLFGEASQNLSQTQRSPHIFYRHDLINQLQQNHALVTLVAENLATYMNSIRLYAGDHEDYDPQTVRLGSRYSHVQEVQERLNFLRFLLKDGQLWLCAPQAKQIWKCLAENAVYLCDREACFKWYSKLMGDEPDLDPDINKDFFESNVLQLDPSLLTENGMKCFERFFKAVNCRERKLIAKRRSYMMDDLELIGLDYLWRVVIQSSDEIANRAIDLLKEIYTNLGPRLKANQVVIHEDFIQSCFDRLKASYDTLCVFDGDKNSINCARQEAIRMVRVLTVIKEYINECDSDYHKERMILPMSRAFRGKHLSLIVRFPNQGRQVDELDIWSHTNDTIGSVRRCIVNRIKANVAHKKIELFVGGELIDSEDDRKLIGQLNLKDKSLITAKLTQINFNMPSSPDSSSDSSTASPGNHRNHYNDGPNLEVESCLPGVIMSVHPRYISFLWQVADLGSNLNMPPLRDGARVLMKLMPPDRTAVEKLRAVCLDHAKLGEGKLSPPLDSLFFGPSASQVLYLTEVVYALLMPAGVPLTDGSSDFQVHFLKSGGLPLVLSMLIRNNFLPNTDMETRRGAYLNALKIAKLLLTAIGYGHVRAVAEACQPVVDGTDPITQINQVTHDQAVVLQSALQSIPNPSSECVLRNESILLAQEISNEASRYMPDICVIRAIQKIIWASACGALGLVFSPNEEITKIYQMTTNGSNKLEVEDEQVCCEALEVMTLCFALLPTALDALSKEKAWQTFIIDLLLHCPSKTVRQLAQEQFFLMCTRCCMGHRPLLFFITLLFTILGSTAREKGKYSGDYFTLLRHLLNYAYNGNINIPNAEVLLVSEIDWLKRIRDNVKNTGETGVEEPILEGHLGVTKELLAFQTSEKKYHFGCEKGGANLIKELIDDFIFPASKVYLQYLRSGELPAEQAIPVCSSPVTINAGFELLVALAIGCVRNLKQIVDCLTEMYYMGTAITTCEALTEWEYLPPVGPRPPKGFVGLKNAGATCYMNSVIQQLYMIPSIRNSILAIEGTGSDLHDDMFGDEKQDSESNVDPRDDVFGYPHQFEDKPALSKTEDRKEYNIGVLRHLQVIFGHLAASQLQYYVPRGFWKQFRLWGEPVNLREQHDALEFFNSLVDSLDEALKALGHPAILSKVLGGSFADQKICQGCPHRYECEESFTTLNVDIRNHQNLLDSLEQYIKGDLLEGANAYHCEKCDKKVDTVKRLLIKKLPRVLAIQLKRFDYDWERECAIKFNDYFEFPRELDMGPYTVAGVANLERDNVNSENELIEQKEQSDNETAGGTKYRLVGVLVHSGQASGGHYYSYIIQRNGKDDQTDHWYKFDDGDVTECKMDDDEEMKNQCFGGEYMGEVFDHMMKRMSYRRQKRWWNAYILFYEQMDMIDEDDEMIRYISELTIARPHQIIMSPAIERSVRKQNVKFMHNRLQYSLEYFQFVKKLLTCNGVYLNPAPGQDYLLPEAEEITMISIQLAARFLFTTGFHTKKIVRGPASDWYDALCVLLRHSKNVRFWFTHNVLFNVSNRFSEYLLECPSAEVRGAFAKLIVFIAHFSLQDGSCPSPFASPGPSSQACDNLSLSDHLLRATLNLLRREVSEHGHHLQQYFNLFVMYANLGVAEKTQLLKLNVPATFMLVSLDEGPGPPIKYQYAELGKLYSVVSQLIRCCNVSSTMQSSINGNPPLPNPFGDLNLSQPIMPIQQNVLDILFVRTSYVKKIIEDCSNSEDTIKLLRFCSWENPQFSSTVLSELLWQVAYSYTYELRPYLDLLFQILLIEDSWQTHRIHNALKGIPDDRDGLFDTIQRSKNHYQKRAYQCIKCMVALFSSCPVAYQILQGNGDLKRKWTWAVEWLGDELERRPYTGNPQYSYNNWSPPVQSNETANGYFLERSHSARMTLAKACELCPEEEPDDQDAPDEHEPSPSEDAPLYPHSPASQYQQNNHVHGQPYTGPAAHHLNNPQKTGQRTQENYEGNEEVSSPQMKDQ

O=C(CCl)NCCc1ccc2c(c1)OCCO2
inactive: USP9X -0.26 | UniProt O00487 -0.093 | UniProt O00507 -0.489 | UniProt P51784 0.0955 | UniProt Q5T2D3 -0.249 | UniProt Q8TE49 -0.327 | UniProt Q9P2H5 -0.0308 | UniProt Q9UGI0 -0.256 | YOD1 -0.414
